This is an account of results in PubChem BioAssay (NCATS).

What all share (assay): Primary qHTS to identify gynecologic anti-cancer compounds using libraries of approved drugs and bioactive compounds (AID 1345084); also: nearly all actives have a fitted effect of over 55% in size
In general terms: Quantitative high-throughput screening tests each substance at several concentrations.

One assay deals with C33A. To be noted: Gynecologic cancer cell panel viability, ATPlite luminescence, 48 h; series mostly up to 57.5 µM. A digest of the protocol:
(§1)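 In this quantitative HTS, cell killing is estimated from loss of ATP-dependent luciferase light. Cells see five compound concentrations over a 48 h exposure.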
Background: In ATP-based viability assays light output follows the ATP content of the culture.

The subject of a further assay is CASKI. To be noted: Gynecologic cancer cell panel viability, ATPlite luminescence, 48 h; series mostly up to 57.5 µM. A digest of the protocol: as §1
Another assay concerns Es-2. The conditions noted are these: Gynecologic cancer cell panel viability, ATPlite luminescence, 48 h; series mostly up to 57.5 µM. A digest of the protocol: as §1
The subject of the next assay is HeLa. To be noted: Gynecologic cancer cell panel viability, ATPlite luminescence, 48 h; series mostly up to 57.5 µM. The gist of the method: as §1
Another assay has as its system Hek293T. The conditions noted are these: Gynecologic cancer cell panel viability, ATPlite luminescence, 48 h, control line for the selectivity index; series mostly up to 57.5 µM. The gist of the method:
as §1

The next assay concerns JEG-3. To be noted: Gynecologic cancer cell panel viability, ATPlite luminescence, 48 h; series mostly up to 57.5 µM. A digest of the protocol:
as §1

SMILES strings stand for the structures. Records with an inconclusive call do not appear. Unmarked numbers belong to inactive results. Activity calls are given as the source filed them. Calls follow the shape of the dose curve; as a rule, active = well fitted cell-killing curve with a large enough effect; inconclusive = small, poorly fitted or top-dose-only effect, or effect the other way; inactive = flat fitted curve, though single readings scatter.
% is scaled to controls: 0 for no effect and ±100 for the full control effect; potency is read from the fitted curve at half-maximal effect.

For the compound `O=C(NCc1ccccc1)c1ccc2c(=O)n(-c3cccc(C(F)(F)F)c3)c(=S)[nH]c2c1`, the Potency result in the assay with C33A, in the assay with CASKI, in the assay with Es-2, in the assay with HeLa, in the assay with Hek293T and in the assay on JEG-3 was “inactive” throughout.
`O=C1NC(=O)C(c2cnc3ccccn23)=C1c1cn2c3c(cc(F)cc13)CN(C(=O)N1CCCCC1)CC2`: the Potency entry with C33A, with CASKI, in the assay with Es-2, in the assay with HeLa, in the assay with Hek293T and with JEG-3 was “inactive” throughout.
For `CC(=O)O[C@@H]1C2=C(O)C(=O)[C@](C)(OC(C)=O)C(=O)C2=CO[C@@]12O[C@@H](C)CC[C@H]2OC(C)=O`, the Potency result with C33A, in the assay with CASKI, with Es-2, with HeLa, in the assay on Hek293T and in the assay on JEG-3 was “inactive” in each case.
For the compound `COc1cc(/C=C/C(=O)NCCn2c(C(F)(F)F)cc3ccccc32)cc(OC)c1OC`, the Potency entry with C33A, in the assay with CASKI, with Es-2, with HeLa, in the assay on Hek293T and with JEG-3 was “inactive” throughout.
Turning to `CC(=O)CC(=O)Nc1ccc(Cl)c(C(F)(F)F)c1`, the Potency result in the assay on C33A, with CASKI, in the assay with Es-2, in the assay with HeLa, in the assay with Hek293T and in the assay on JEG-3 was “inactive” throughout.
For `C[C@@H]1CC[C@@]23CC[C@]4(C)[C@@](C=CC5[C@@]6(C)CC[C@H](O)C(C)(C)C6CC[C@]54C)(OC2=O)C3[C@H]1C` (some centres not stated), the Potency result with C33A, in the assay on CASKI, in the assay on Es-2, in the assay with HeLa, in the assay on Hek293T and with JEG-3 was “inactive” throughout.
Regarding `CC(=O)N[C@H]1[C@H](O[C@H]2CC[C@@]3(C)C(CC[C@]4(C)C3CC=C3C5CC(C)(C)CC[C@]5(C(=O)O)C(O)C[C@]34C)C2(C)C)O[C@H](CO[C@@H]2O[C@H](C)[C@H](O)[C@H](O)[C@H]2O[C@@H]2OC[C@@H](O)[C@H](O)[C@H]2O)[C@@H](O)[C@@H]1O` (some centres not stated), the activity change, negative = cytotoxicity in the assay with C33A is 3.31% [at 11.6 µM]; in the assay with CASKI, 25.2% [at 11.6 µM]; in the assay on Es-2, 3.97% [at 11.6 µM]; in the assay with HeLa it was 4.55% [at 11.6 µM]; in the assay on Hek293T, -2.18% [at 11.6 µM]; in the assay with JEG-3, -18.9% [at 11.6 µM].
Take `NC(=O)c1cnc(N[C@@H]2CCCC[C@H]2N)nc1Nc1cccc(-n2nccn2)c1`: the Potency result with C33A, in the assay on CASKI, in the assay with Es-2, in the assay on HeLa, in the assay on Hek293T and with JEG-3 was “inactive” in each case.
Regarding `C=C(C(=O)OC[C@H]1O[C@@H](OC(=O)/C=C/c2ccccc2)[C@H](O)[C@@H](O)[C@@H]1O)C(O)CO` (some centres not stated), the Potency entry in the assay on C33A, with CASKI, with Es-2, in the assay with HeLa, with Hek293T and with JEG-3 was “inactive” throughout.
As to `C/C=C\NC(=O)C1NC(=O)C(CC(N)=O)NC(=O)C(NC(=O)C(=O)C(C)CC)Cc2ccc(O)c(c2)-c2cccc3c2NC(=O)C3(O)C1O` (configuration not stated), the Potency entry with C33A, in the assay on CASKI, with Es-2, in the assay on HeLa, in the assay with Hek293T and with JEG-3 was “inactive” throughout.
`Cc1cc(C)c(-n2cc(C)c3c(Cl)nc(C)nc32)c(C)c1`: the Potency entry in the assay with C33A, in the assay on CASKI, with Es-2, in the assay on HeLa, in the assay on Hek293T and with JEG-3 was “inactive” throughout.
As to `CN(C)CCN(Cc1ccccc1)C(=O)c1cc(-c2ccc(F)cc2)n2nc(C(C)(C)C)cc2n1`, the Potency result in the assay on C33A, with CASKI, in the assay on Es-2, with HeLa, with Hek293T and with JEG-3 was “inactive” throughout.
On to `CC(=O)O[C@H]1C[C@H](OC(C)=O)[C@]2(C)[C@H](CC[C@@]34O[C@@H]3C3=C(C)C(=O)O[C@@H]3C[C@H]42)C1(C)C`, for which the Potency entry in the assay on C33A, in the assay on CASKI, with Es-2, in the assay on HeLa, in the assay with Hek293T and in the assay with JEG-3 was “inactive” each time.
On to `C[C@@H](NC(=O)[C@H](O)c1cc(F)cc(F)c1)C(=O)N[C@@H]1C(=O)N(C)c2ccccc2-c2ccccc21`, for which the Potency entry in the assay on C33A, in the assay with CASKI, in the assay with Es-2, in the assay with HeLa, in the assay with Hek293T and with JEG-3 was “inactive” each time.
Turning to `CC(C)CCCCC(=O)N[C@@H](CO)C(=O)N[C@@H](CC(C)C)C(=O)[C@@]1(CO)CO1`, the Potency result in the assay on C33A, in the assay with CASKI, in the assay on Es-2, in the assay on HeLa, in the assay on Hek293T and in the assay with JEG-3 was “inactive” each time.
Turning to `Nc1cccc(CNC(=O)c2ccc(Oc3ccc(OCc4cccc(F)c4)cc3)nc2)c1`, the Potency entry with C33A, with CASKI, in the assay with Es-2, in the assay with HeLa, in the assay with Hek293T and in the assay on JEG-3 was “inactive” in each case.
For the compound `C[C@@H]1O[C@@H](O[C@H]2CC[C@@]3(C)C(CC[C@]4(C)C3CC=C3[C@@H]5CC(C)(C)CC[C@]5(C(=O)O[C@@H]5O[C@H](CO)[C@@H](O)[C@H](O)[C@H]5O)CC[C@]34C)[C@]2(C)CO)[C@H](O)[C@H](O[C@@H]2O[C@H](CO)[C@@H](O)[C@H](O)[C@H]2O)[C@H]1O` (some centres not stated), the activity change, negative = cytotoxicity is -20.9% [at 11.6 µM] with C33A; -6.26% [at 11.6 µM] in the assay with CASKI; -0.79% [at 11.6 µM] with Es-2; -1.56% [at 11.6 µM] in the assay with HeLa; -6.15% [at 11.6 µM] in the assay with Hek293T; -9.27% [at 11.6 µM] in the assay with JEG-3.
Consider `C=C1C(=O)OC[C@@H]1C/C=C(\C)CC1CC(C)C(=O)O1` (some centres not stated), for which the Potency result in the assay on C33A, in the assay with CASKI, with Es-2, with HeLa, in the assay on Hek293T and in the assay with JEG-3 was “inactive” throughout.
Consider `C[C@H](Oc1cc(-c2cnn(C3CCNCC3)c2)cnc1N)c1c(Cl)ccc(F)c1Cl`, for which the Potency entry in the assay with C33A, in the assay with CASKI, in the assay with Es-2, with HeLa, in the assay on Hek293T and in the assay on JEG-3 was “inactive” in each case.
Regarding `Cc1ccc(NC(=O)N2CCN(c3nc(N)nc4sc(-c5cccnc5)nc34)CC2)cc1`, the Potency result in the assay on C33A, in the assay on CASKI, in the assay with Es-2, in the assay on HeLa, with Hek293T and in the assay with JEG-3 was “inactive” in each case.
For the compound `COc1c(C(O)CC(C)C)ccc2c1C(=O)OCc1cc(C)cc(O)c1O2` (configuration not stated), the Potency entry in the assay with C33A, with CASKI, in the assay on Es-2, in the assay on HeLa, in the assay with Hek293T and in the assay with JEG-3 was “inactive” throughout.
With `CN(CC1COCCO1)S(=O)(=O)Nc1ccc2ccc3ncc(-c4cnn(C)c4)cc3c(=O)c2c1` (configuration not stated), the Potency entry with C33A, in the assay with CASKI, in the assay on Es-2, with Hek293T and in the assay with JEG-3 was “inactive” each time. For the same compound, the Potency in the assay on HeLa is 14.1 µM (active).
